According to a collection of fitness landscapes (doi:10.1016/j.celrep.2020.107928):
In all, about 81,000 sequences were measured (“one-hybrid fitness for binding NBS DNA”: median about -0.1, highest 2% from about 0.36 on). The sample as a whole holds a higher share of the highest values than the screen did.

B1: Caulobacter ParB omega fusion; a variant is named by its letters at X, in order, B8GW30 (parent)
chain: MESVVVGEPGMSEGRRGLGRGLSALLGEVDAAPAQAPGEQLGGSREAPIEILQRNPDQPRRTFREEDLEDLSNSIREKGVLQPILVRPSPDTAGEYQIVAGERAWRAAQRAGLKTVPIMVRELDDLAVLEIGIIENVQRADLNVLEEALSYKVLMEKFERTQENIAQTIGKSXSHVANXMRLLXLPDEVQSYLVSGELTAXHARAIAAAADPVALAKQIIEGGLSVRETEALARKAPNLSAGKSKGGRPPRVKDTDTQALESDLSSVLGLDVSIDHRGSTGTLTITYATLEQLDDLCNRLTRGI

Variants of: B1
Assay: one-hybrid fitness for binding NBS DNA (the Noc-binding site; scaled: cognate 1, non-cognate 0); higher = stronger binding
Settings: with NBS DNA site
Method in brief: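 Caulobacter ParB libraries with four specificity codons randomised were screened by bacterial one-hybrid selection in the E. coli USO strain, using a HIS3 reporter whose site lies 19 bp from the promoter. Selection ran for 48 hours at 37°C on M9 lacking histidine, with 0.1 mM IPTG and 5 mM 3-AT. Plasmids were Illumina-sequenced before and after selection, three replicate libraries were pooled, and variants with under 10 reads were dropped. Fitness is the log change in each variant's read ratio to wild type, rescaled against the cognate and non-cognate sites.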

Variant | one-hybrid fitness for binding NBS DNA
PRAV | ≤ 0.2
TDDT | ≤ 0.2
IQLF | ≤ 0.2
LTEG | ≤ 0.2
QNDR | ≤ 0.2
QNYR | 0.203
QNRR | 0.439
QNKN | ≤ 0.2
QNVR | ≤ 0.2
QNKR | 0.504
MEGC | ≤ 0.2
QKHA | 0.28
QRHA | 0.629
QIHA | 0.201
QCHA | 0.422
QPHA | ≤ 0.2
QSHA | 0.275
ADPD | ≤ 0.2
TEMV | ≤ 0.2
FTMS | ≤ 0.2
MEGT | ≤ 0.2
APSI | ≤ 0.2
RVGN | ≤ 0.2
RVGM | ≤ 0.2
RVGT | 0.491

Variant | one-hybrid fitness for binding NBS DNA
RVGR | 0.491
RVGS | 0.463
RVGD | ≤ 0.2
RVGF | ≤ 0.2
RVGH | ≤ 0.2
RVGP | ≤ 0.2
AKNC | ≤ 0.2
RDQV | ≤ 0.2
QMHW | ≤ 0.2
MIEP | ≤ 0.2
EVLS | ≤ 0.2
MMLC | ≤ 0.2
CVFT | ≤ 0.2
HSNA | ≤ 0.2
QYYS | 0.312
QYRD | ≤ 0.2
QYDH | ≤ 0.2
QYYH | ≤ 0.2
QYRN | 0.38
QYRS | 0.644
QYRP | 0.216
QYRH | 0.541
QYIS | 0.202
GEPE | ≤ 0.2
HWPK | ≤ 0.2

Variant | one-hybrid fitness for binding NBS DNA
GQSC | ≤ 0.2
RFKM | ≤ 0.2
AIRM | ≤ 0.2
RHKP | ≤ 0.2
RHKN | 0.205
RLKS | 0.554
RFKN | ≤ 0.2
RCKD | ≤ 0.2
RCKS | 0.612
RHKS | 0.57
RLKN | ≤ 0.2
RFKH | ≤ 0.2
RLKD | ≤ 0.2
RPKS | ≤ 0.2
RFKS | 0.444
TSAW | ≤ 0.2
RVSW | ≤ 0.2
DRFC | ≤ 0.2
SYSC | ≤ 0.2
PYQW | ≤ 0.2
SPAY | ≤ 0.2
KNRG | ≤ 0.2
RSKD | ≤ 0.2
RIVS | ≤ 0.2
RAKH | 0.36

Variant | one-hybrid fitness for binding NBS DNA
RIKP | ≤ 0.2
RSKS | 0.567
RAKS | 0.571
RSVS | 0.285
RAVS | 0.239
RIKS | 0.499
HGYR | ≤ 0.2
STVP | ≤ 0.2
PRHI | ≤ 0.2
VTRH | ≤ 0.2
QTNL | 0.214
RMAT | 0.426
RLAD | ≤ 0.2
RIAT | 0.376
RLAT | 0.423
RMFT | 0.261
RDAT | ≤ 0.2
RLFT | 0.238
RIFT | ≤ 0.2
RMAP | ≤ 0.2
RSAT | 0.414
RIAD | ≤ 0.2
RSAN | ≤ 0.2
